Experimental findings from PubChem BioAssay are described below.

Potency and affinity values are given separately. The source made the active and inactive calls. Where a call stands in place of a potency, no number is given. Cut-off not given; nearly all actives show IC50 up to about 0.91 µM.

The experiment deals with Calcium-dependent protein kinase 4 (Plasmodium falciparum (isolate 3D7)) (UniProt Q8IBS5). As to the kind of experiment: PfCDPK4 kinase inhibitors, biochemical, TCAMS library (AID 1159588). Conditions: recombinant PfCDPK4, Kinase-Glo ATP depletion luminescence. In general terms: Kinase-Glo reads ATP consumption through a luciferase reaction.
Chain of Calcium-dependent protein kinase 4 (Plasmodium falciparum (isolate 3D7)) (Q8IBS5 whole entry, looked up): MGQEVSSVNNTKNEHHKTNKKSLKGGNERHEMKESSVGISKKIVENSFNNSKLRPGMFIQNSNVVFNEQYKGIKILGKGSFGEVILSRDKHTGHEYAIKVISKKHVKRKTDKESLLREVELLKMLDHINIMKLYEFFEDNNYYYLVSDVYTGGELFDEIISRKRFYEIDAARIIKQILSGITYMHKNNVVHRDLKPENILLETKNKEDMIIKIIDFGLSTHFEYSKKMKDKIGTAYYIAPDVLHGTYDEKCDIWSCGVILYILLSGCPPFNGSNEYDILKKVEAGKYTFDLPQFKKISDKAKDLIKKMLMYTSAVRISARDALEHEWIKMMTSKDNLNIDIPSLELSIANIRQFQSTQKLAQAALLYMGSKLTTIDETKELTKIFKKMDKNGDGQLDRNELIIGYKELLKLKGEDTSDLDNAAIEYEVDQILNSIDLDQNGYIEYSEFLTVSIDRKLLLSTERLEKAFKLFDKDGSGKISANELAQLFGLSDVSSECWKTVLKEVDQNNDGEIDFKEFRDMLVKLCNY
For `COc1ccc(CC(C)NCC(O)c2cccc(Cl)c2F)cc1` (stereo not given), the result was inactive.

Regarding `O=C(NC1CCC(CN2CCC(c3c[nH]c4ccccc34)CC2)CC1)c1cnn(-c2ccccc2)c1-c1ccccc1Cl` (stereo not given), the outcome was inactive.

Take `COc1ccc(OC)c([C@H](O)[C@@H](C)NCc2cc(Cl)ccc2O)c1`: the outcome was inactive. For the compound `OC1(CNCc2ccccc2)CCN(CCc2c[nH]c3ccc(F)cc23)CC1`, the outcome was inactive.

Take `CNC(=O)c1ccc2[nH]cc(C3CCN(CC4CCC(NC(=O)/C=C/c5ccccc5Cl)CC4)CC3)c2c1` (stereo not given): the result was inactive. With `CC(Cc1ccc(SC(C)C)cc1)NCC(O)c1cccc(Cl)c1` (stereo not given), the outcome was inactive.

Turning to `CS(=O)(=O)Nc1ccc2c(C3CCN(CC4CCN(C(=O)/C=C/c5ccc(Cl)c(Cl)c5)CC4)CC3)c[nH]c2c1`, the result was inactive. As to `COC(=O)/C=C/c1ccc(C[C@@H](C)NC[C@H](O)c2cccc(C(F)(F)F)c2)cc1`, the result was inactive. The entry for `COCCNCc1cccc(-c2ccc(CN(C(=O)Nc3ccccc3)C3CCN(Cc4ccccc4)CC3)cc2)c1` is “inactive”; for `Cc1ccc(C[C@@H](C)NC[C@H](O)c2cccc(C(F)(F)F)c2)cc1` it is “inactive”.

Consider `CC[C@H]1CN2CC[C@H]1C[C@H]2[C@H](O)c1cc(-c2cccc(C)c2)nc2ccc(OC)cc12`, for which the result was inactive.

`CC(C)NC(=O)Cn1cc(C2CCN(CC3CCN(C(=O)/C=C/c4ccc(Cl)c(Cl)c4)CC3)CC2)c2ccccc21`: the outcome was inactive. Take `Cc1ccc(C)c(N2CCN(Cc3ccccc3O)CC2)c1`: the outcome was inactive. To `O=C(/C=C/c1ccc(Cl)c(Cl)c1)NCCCCCN1C2CCC1CC(c1c[nH]c3ccccc13)C2` (stereo not given) belongs “inactive”; to `CC(Cc1ccc(SC(C)(C)C)cc1)NCC(O)c1cccc(Cl)c1` (stereo not given), “inactive”; to `CC(C)CNCc1ccc(-c2cccc(CN(C(=O)Nc3ccccc3)C3CCN(Cc4ccccc4)CC3)c2)cc1`, “inactive”. With `C=C[C@H]1CN2CC[C@@H]1C[C@H]2[C@H](O)c1cc(-c2ccc(F)cc2)nc2ccc(OC)cc12`, the result was inactive. To `Cc1cccc(C(=O)Nc2ccnc(N(C)C3CCN(CC(C)C)CC3)c2)c1` belongs “inactive”. To `Cc1ccccc1CNCC(O)c1cccc(C(F)(F)F)c1` (stereo not given) belongs “inactive”; to `CNCCN(C)C(=O)Oc1c(Cl)c(C)nc(C)c1-c1ccc(Oc2ccc(OC(F)(F)F)cc2)cc1`, “inactive”. The entry for `O=C(/C=C/c1ccc(Cl)c(Cl)c1)NCCC1CCC(N2CCC(c3c[nH]c4ccc(O)cc34)CC2)CC1` (stereo not given) is “inactive”; for `CN(c1cc(NC(=O)c2cccs2)ccn1)C1CCN(Cc2ccccc2)CC1` it is “inactive”. In the case of `O=C(C=C1c2ccccc2-c2ccccc21)NC1CCC(CN2CCC(c3c[nH]c4ccccc34)CC2)CC1` (stereo not given), the result was inactive. Turning to `CC(=O)N(Cc1ccccc1-c1cccc(CNCc2ccc3c(c2)OCO3)c1)C1CCN(Cc2ccccc2)CC1`, the result was inactive. The entry for `CC(Cc1ccc(OCCOc2ccccc2)cc1)NCC(O)c1cccc(C(F)(F)F)c1` (stereo not given) is “inactive”. To `CC(=O)Nc1ccc2[nH]cc(C3CCN(CC4CCN(C(=O)/C=C/c5ccc(Cl)c(Cl)c5)CC4)CC3)c2c1` belongs “inactive”; to `CC(Cc1ccc(OCCCCOc2ccccc2)cc1)NCCCc1nc2ccccc2[nH]1` (stereo not given), “inactive”. The entry for `FC(F)(F)c1ccc(NC(=S)NC2CCC(CN3CCC(c4c[nH]c5ccccc45)CC3)CC2)cc1` (stereo not given) is “inactive”; for `COc1cccc(O)c1CNCC(O)c1cccc(C(F)(F)F)c1` (stereo not given) it is “inactive”; for `COc1ccc(CCNCc2ccc3nc(N)c(C)cc3c2)cc1` it is “inactive”. On to `Brc1cnc(NC2=NCCN2)c(Br)c1`, for which the outcome was inactive. The entry for `COc1ccc(C(=O)[C@H]2C[C@@H]2CN2CC=C(c3c[nH]c4ccccc34)CC2)cc1` is “inactive”; for `Oc1ccc(CN2CCN(CCOC(c3ccc(F)cc3)c3ccc(F)cc3)CC2)cc1Cl` it is “inactive”. In the case of `Oc1cc2c(cc1CN1CCN(Cc3ccccc3)CC1)CCC2`, the result was inactive.

On to `CN(CC(=O)N1CCN(S(=O)(=O)c2cccc(Cl)c2)CC1CN1CCCC1)c1ccc(Cl)c(Cl)c1` (stereo not given), for which the result was inactive. For `O=C(/C=C/c1ccc(Cl)c(Cl)c1)N1CCC(CN2CCC(c3c[nH]c4cc(C(F)(F)F)ccc34)CC2)CC1`, the outcome was inactive. The entry for `COc1cc(C=CC(=O)N2CCC(CN3CCC(c4c[nH]c5ccccc45)CC3)CC2)ccc1O` is “inactive”; for `COC(=O)c1ccc(CC(C)NCC(O)c2cccc(C(F)(F)F)c2)c(Cl)c1` (stereo not given) it is “inactive”.

As for `Cn1cc(CN2CCC(CCOC(c3ccccc3)c3ccccc3)CC2)cn1`, the outcome was inactive. The entry for `COc1cc(/C=C/C(=O)NC2CCC(CN3CCC(c4c[nH]c5ccccc45)CC3)CC2)ccc1O` (stereo not given) is “inactive”.
